{"source": "PubChem BioAssay (NCI)", "note": "About 83,000 compounds went through this panel and 20% of them were active in at least one assay; those are over-represented in the sample as a whole.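 Cell lines were cultured in 96-well plates, exposed to a single compound concentration, and assessed for percent growth 48 hours later.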 Unmarked numbers belong to inactive results. The source made the active and inactive calls.", "data": [{"tested_on": "OVCAR-4 ovarian", "test": "NCI-60 one-dose screen, 48 h (100 = growth as untreated, 0 = no growth, -100 = all killed)", "details": "10 µM unless noted", "method": "Growth inhibition of the OVCAR-4 human tumor cell line is measured as a screen for anti-cancer activity. Cells are grown in 96 well plates and exposed to the test compound for 48 hours. Compounds are tested at a single concentration, which is 10^-5 M for most compounds. The reported endpoint is percent growth (GI% or GIPRCNT), where numbers from 0 - 100% represent growth inhibition, and numbers from -100% - 0 represent cell death. For example, a value of 40 represents 60% growth inhibition. A value of 0 means no net growth occurred over the course of the experiment. A value of -40 indicates 40% of cells at the beginning of the experiment died by the end of the experiment. A value of -100 means all cells are dead at the end of the experiment.\nNCI-60 Human Tumor Cell Lines Screen was performed using the standard one-dose NCI protocol, which is described in more detail at https://dtp.cancer.gov/discovery_development/nci-60/default.htm.\nCompounds with GIPRCNT values below 10 were considered active. Activity score was based on GIPRCNT using the following formula: […]\nScore is 0 for GIPRCNT values of 100 or above, 50 for GIPRCNT values of 0, and 100 for GIPRCNT values of -100.", "values": [{"molecule": "O=C(/C(=C/c1cccc([N+](=O)[O-])c1)c1ccccc1)c1ccccc1", "growth": "42.9%"}, {"molecule": "COc1ccc(/C=C2\\COc3ccc(O)c(O)c3C2=O)cc1OC", "growth": "30.1%"}, {"molecule": "COc1ccc(/C=N\\Nc2ccc([N+](=O)[O-])cn2)cc1OC", "growth": "-56.6% (active)"}, {"molecule": "O=C1/C(=C/c2ccc([N+](=O)[O-])o2)Oc2ccc(Cl)cc21", "growth": "-48% (active)"}, {"molecule": "CCC(O)C(C)(C)C", "note": "(stereo not given)", "growth": "118%"}, {"molecule": "COc1ccc(-c2cn(-c3ccccc3)c(-c3ccccc3)n2)cc1OC", "growth": "67.3%"}, {"molecule": "COc1ccc(C2=NN(C(=O)c3cc(OC)c(OC)c(OC)c3)C(c3ccc(C#N)cc3)C2)cc1OC", "note": "(stereo not given)", "growth": "62.1%"}, {"molecule": "CCOc1nc(-c2ccccc2)cc2c(O)c(-c3nnco3)[nH]c(=O)c12", "growth": "51.5%"}, {"molecule": "Clc1ccc2nc(Cl)c3ccccc3c2c1", "growth": "-42.6% (active)"}, {"molecule": "COc1cccc(-c2nnc(N)o2)c1", "growth": "97.9%"}, {"molecule": "C=C(C[C@@](O)(C(=O)Oc1ccccc1)C(=O)C1CCCCC1)c1ccccc1", "growth": "97.8%"}, {"molecule": "CN(C)c1nc(N)nc(Cn2c(-c3nonc3N)nc3ccccc32)n1", "growth": "87.8%"}, {"molecule": "CCOC(=O)c1c2c(c(C)n1Cc1ccc(OC)cc1)-c1nc(N)ncc1CC2", "growth": "112%"}, {"molecule": "COc1ccc(-c2cc(Cc3cccs3)c(=O)n(Cn3ccc4ccccc43)n2)cc1", "growth": "111%"}, {"molecule": "COc1ccc(-c2cncn2-c2ccc(-c3nc4cc(OC)c(OC)c(OC)c4s3)cc2)cc1N", "growth": "46.7%"}, {"molecule": "CC(=O)NCCSC(=O)C(=O)SCCNC(C)=O", "growth": "103%"}, {"molecule": "O=C(CCc1nnc(Cn2cncn2)o1)c1nc2ccccc2[nH]1", "growth": "111%"}, {"molecule": "Oc1ccccc1/C=N\\Nc1ccccc1", "growth": "84%"}, {"molecule": "NC(N)=N/N=C(/c1ccccc1)c1ccc(Cl)cc1", "growth": "95.2%"}, {"molecule": "C=CC1=C(C(=O)O)N2C(=O)[C@@H](NC(=O)/C(=N\\O)c3csc(N)n3)[C@H]2SC1", "note": "(stereo in doubt)", "growth": "108%"}, {"molecule": "COc1ccc(OC)c2c1[nH]c(=O)c1c3ccccc3cn21", "growth": "-29% (active)"}, {"molecule": "N#Cc1c2ccccc2c2n1-c1ccccc1OC(c1ccccc1)C2=O", "note": "(stereo not given)", "growth": "14.6%"}, {"molecule": "O=C1CC(C(F)(F)F)=NN1C(=O)c1nn(-c2ccc(Cl)cc2)cc1O", "growth": "79%"}, {"molecule": "O=C1/C(=N/O)CCc2ccccc21", "growth": "85.7%"}, {"molecule": "CSC1=Nc2c(c(C)c(-c3ccccc3)n2CCCN2CCCCC2)C2=NC(=O)C[C@H](C)N12", "growth": "43.6%"}, {"molecule": "COc1ccc(/C=N/NC(=O)c2ccc(S(C)(=O)=O)cc2)cc1OC", "growth": "96.2%"}, {"molecule": "Cc1ccc(C=C2C(Cl)=C(Cl)C(Cl)=C2Cl)cc1", "growth": "-35.3% (active)"}, {"molecule": "O=C(Nc1ncc([N+](=O)[O-])s1)c1cccc([N+](=O)[O-])c1", "growth": "40.5%"}, {"molecule": "CCN1CCN(c2cc(-c3cn[nH]c3-c3cc(C)cc(OC)c3)nc(-c3cccnc3)n2)CC1", "growth": "94%"}, {"molecule": "Cc1cc(NCCCNc2ccnc3cc(Cl)ccc23)nc(N2CCN(C)CC2)n1", "growth": "59.5%"}, {"molecule": "CCC(CC)NCCCCCNc1cc(OC)cc2cccnc12", "growth": "32.1%"}, {"molecule": "Cn1cc(-c2csc(-c3c[nH]c4ncccc34)n2)c2cc(Br)cnc21", "growth": "-34.6% (active)"}, {"molecule": "NS(=O)(=O)c1ccc(NC2=C(Cl)C(=O)c3ccccc3C2=O)cc1", "growth": "94.4%"}, {"molecule": "CCn1c2ccccc2c2ccc(C(C)=O)cc21", "growth": "96.7%"}, {"molecule": "CC[N+](CC)(CCOCCOCC[N+](CC)(CC)Cc1ccc([N+](=O)[O-])cc1)Cc1ccc([N+](=O)[O-])cc1", "growth": "106%"}, {"molecule": "Cc1cc(N2CCOCC2)nc(N2CCOCC2)n1", "growth": "93.9%"}, {"molecule": "COc1ccc(OC)c(/C=C/c2nc(=S)n(-c3ccc(Cl)cc3)[nH]2)c1", "growth": "91.6%"}, {"molecule": "Cn1cc(-c2nc(-c3c[nH]c4ncccc34)cs2)c2cccnc21", "growth": "70.4%"}, {"molecule": "Cc1nc2c(O)cccc2cc1CO", "growth": "100%"}, {"molecule": "O=C(Nc1ccc(Cl)cc1)Nc1ccc(Nc2nncc3ccccc23)cc1", "growth": "11.1%"}]}]}
